Compound activity as filed in PubChem BioAssay.
The list is not random: actives were taken first. Their share in the collection is about 9.2%.
Rab9 promoter act: Rab9 promoter activation; Potency, µM (titrated, usually from 9.22 µM), hits mostly activators; AID 485297; 320,000 tested, 2.8% active; Huh7 Rab9 promoter-luciferase reporter, luminescence, 24 h; note: nearly all actives have a fitted effect of over 60% in size
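Using Huh7 cells stably transfected with Rab9 promoter–luciferase, compounds were incubated 24 h at 37 °C, 5% CO2; luciferase luminescence was read 10 min after reagent addition.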
FLuc counter: firefly luciferase modulation, counter-screen for miR-21 project; P08659; purified FLuc, Km substrates, luminescence inhibition; Potency, µM (top dose mostly 57.5 µM), actives largely listed as inhibitors; 360,000 tested, 6.9% active; note: nearly all actives have a fitted effect of over 55% in size
Target sequence (P08659 whole entry, looked up): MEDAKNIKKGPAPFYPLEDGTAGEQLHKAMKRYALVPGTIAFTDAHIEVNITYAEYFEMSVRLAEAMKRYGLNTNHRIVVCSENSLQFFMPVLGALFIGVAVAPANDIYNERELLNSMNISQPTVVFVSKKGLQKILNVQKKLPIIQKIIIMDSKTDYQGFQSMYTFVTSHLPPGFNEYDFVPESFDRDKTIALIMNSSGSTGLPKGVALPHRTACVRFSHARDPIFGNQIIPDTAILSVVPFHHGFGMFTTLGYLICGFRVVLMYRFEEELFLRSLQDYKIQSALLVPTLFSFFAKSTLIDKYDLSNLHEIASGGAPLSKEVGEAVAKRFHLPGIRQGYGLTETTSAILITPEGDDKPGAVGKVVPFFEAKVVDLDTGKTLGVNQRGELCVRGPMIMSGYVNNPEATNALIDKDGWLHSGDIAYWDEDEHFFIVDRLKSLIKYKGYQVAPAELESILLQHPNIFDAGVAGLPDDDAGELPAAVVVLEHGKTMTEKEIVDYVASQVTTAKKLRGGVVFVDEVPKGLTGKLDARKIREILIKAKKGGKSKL
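Purified P. pyralis luciferase (10nM final) with 10uM D-luciferin and 10uM ATP (Km levels) in 50mM Tris acetate pH 7.5, 10mM Mg acetate, 0.01% Tween-20, 0.05% BSA; qHTS 6-point titration, ~60 µM downward; luminescence read.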
ELG1 genotoxic: inducers of genotoxicity in HEK293T ELG1-luciferase cells; 330,000 tested, 1.3% active; HEK293T ELG1-luciferase reporter, luminescence, 16 h; Potency, µM (titrated, usually from 46 µM), hits mostly activators; note: nearly all actives have a fitted effect of over 60% in size
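16 hr compound incubation (37 °C, 5% CO2) of HEK293T cells carrying luciferase-tagged ELG1; luciferase then measured by ONE-Glo luminescence after 30 min at RT.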
SMN2 splice up: SMN2 splice variant enhancement; AID 1458; 210,000 tested, 2.8% active; HEK293 SMN2-luciferase splicing reporter, luminescence, 30-36 h; Potency, µM (top dose mostly 46.1 µM), actives largely listed as activators; note: nearly all actives have a fitted effect of over 55% in size
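qHTS luciferase splicing reporter: luminescence rises when SMN2 exon 7 is included in transfected HEK293 cells. Compound exposure lasted 30-36 h at 37C, with 4.5 mM final sodium butyrate as control, followed by a ONE-Glo read.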
NPC1 prom act: NPC1 promoter activation; Huh7 NPC1 promoter luciferase reporter, 24 h; Potency, µM (top dose mostly 9.22 µM), actives largely listed as activators; 320,000 tested, 2.4% active; AID 485313; note: nearly all actives have a fitted effect of over 60% in size
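Cells: Huh7 expressing luciferase under the NPC1 promoter, 1500/well. Seeded 2 h, compound added, incubated 24 h at 37 °C. Luciferase reagent, 10 min ambient, then luminescence.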
ELG1 DNA repair: blocks ELG1-dependent DNA repair in HEK293T cells | AID 504467 | Potency, µM (top dose mostly 46.1 µM), hits mostly inhibitors | HEK293T ELG1-luciferase reporter, luminescence, 16 h; DNA damage induced by 5-fluorouridine | 330,000 tested, 2.3% active; note: nearly all actives have a fitted effect of over 55% in size
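Cells (2,000 per well) received 5-fluorouridine plus test compound or DMSO and were incubated 16 hr at 37 °C, 5% CO2. Luciferase activity was read by luminescence 30 min after ONE-Glo addition; signal suppression marked inhibition of damage-induced ELG1 function.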
Of the large screens only hits and unclear results are named; the others gave an inactive call. Calls come from the whole dose curve; as a rule, active = well fitted curve in the direction sought with a large enough effect; inconclusive = small, poorly fitted or top-dose-only effect, or another doubt; inactive = no such curve, though single readings can be large; an effect the other way counts as inactive or inconclusive.

O=C(Oc1ccc(-c2cnc3ccccc3n2)cc1)c1ccco1	Rab9 promoter act inconclusive, FLuc counter 0.27µM, ELG1 genotoxic 16µM, SMN2 splice up inconclusive, NPC1 prom act inconclusive, ELG1 DNA repair inconclusive
COc1cc(C(=O)Nc2cccc(-c3nc4cc(C)ccc4o3)c2)cc(OC)c1OC	FLuc counter 1.7µM, ELG1 DNA repair 15µM
O=C(Nc1ccc(F)cc1)c1cn(-c2ccccc2)nc1-c1ccncc1	ELG1 DNA repair 21µM
Cc1ccc(-c2nnc(Nc3ccccc3)c3ccccc23)cc1S(=O)(=O)NCc1nc2ccccc2[nH]1	none (no result: Rab9 promoter act, ELG1 genotoxic, NPC1 prom act, ELG1 DNA repair)
COCCOC(=O)c1[nH]c2c(c1C)C(=O)CC(c1cc(OC)c(OC)c(OC)c1)C2 (stereo not given)	ELG1 DNA repair 8.2µM (no result: SMN2 splice up)
COc1cc(Nc2nc3c(S(=O)(=O)c4ccc(C)c(C)c4)nnn3c3ccsc23)cc(OC)c1	none (no result: Rab9 promoter act, ELG1 genotoxic, SMN2 splice up, NPC1 prom act, ELG1 DNA repair)
N#CC(c1nc2ccccc2nc1N1CCCC1)S(=O)(=O)c1ccccc1 (stereo not given)	ELG1 DNA repair inconclusive
CC(C)(C)[C@@H]1C=C(C(=O)Nc2ccccc2)O[C@H](OCc2ccc(CO)cc2)C1	FLuc counter inconclusive, ELG1 DNA repair 7.3µM (no result: SMN2 splice up)
CCS(=O)(=O)N1CCN(c2ccc(C(=O)NC3C4CC5CC(C4)CC3C5)cc2[N+](=O)[O-])CC1 (stereo not given)	ELG1 DNA repair 12µM
CCOc1ccc2cc(C(=O)NCc3ccccc3)c(=N)oc2c1	FLuc counter 21µM, ELG1 genotoxic inconclusive, ELG1 DNA repair inconclusive (no result: SMN2 splice up)
CC(C)C(=O)N1CCN(c2ccccc2NC(=O)c2cccc3ccccc23)CC1	ELG1 DNA repair inconclusive (no result: SMN2 splice up)
COc1ccc(C)cc1NS(=O)(=O)c1ccc2c(c1)CCCN2C(C)=O	none (no result: Rab9 promoter act, ELG1 genotoxic, SMN2 splice up, NPC1 prom act, ELG1 DNA repair)
COc1ccc(CC(=O)NCc2ccc3c(c2)CCN3C(C)=O)cc1	none (no result: Rab9 promoter act, ELG1 genotoxic, SMN2 splice up, NPC1 prom act, ELG1 DNA repair)
CCc1cc2c(SC(C)C(=O)NC3CCCC3)ncnc2s1 (stereo not given)	ELG1 DNA repair inconclusive (no result: Rab9 promoter act, FLuc counter, SMN2 splice up, NPC1 prom act)
Cc1ccc(NC(=O)Cn2cccc2)c(Br)c1	ELG1 DNA repair inconclusive
CCOC(=O)Cc1csc(NC(=S)NC(=O)c2ccccc2)n1	FLuc counter inconclusive
Cc1cccc(N2CCN(C(=O)c3cccc(N4C(=O)C5C6C=CC(C6)C5C4=O)c3)CC2C)c1 (stereo not given)	ELG1 DNA repair 13µM (no result: SMN2 splice up)
Cc1nn(C)c(C)c1C1Nc2ccccc2C(=O)N1O (stereo not given)	none
Cc1cc(C)cc(-n2ccnc2SCC(=O)Nc2ccc3c(c2)OCO3)c1	none (no result: Rab9 promoter act, ELG1 genotoxic, SMN2 splice up, NPC1 prom act, ELG1 DNA repair)
CCCc1cc(C(=O)Nc2cccc(Cl)c2)no1	FLuc counter 1.9µM, ELG1 genotoxic 15µM, ELG1 DNA repair inconclusive
Cc1ccc(C(=O)N[C@H](C(=O)Nc2sccc2C(N)=O)C(C)C)cc1	ELG1 genotoxic inconclusive, ELG1 DNA repair inconclusive (no result: SMN2 splice up)
CNc1ncc(C(=O)c2ccccc2)s1	Rab9 promoter act inconclusive, FLuc counter inconclusive, ELG1 genotoxic inconclusive, NPC1 prom act inconclusive, ELG1 DNA repair inconclusive
Cc1cc(C)c2c(n1)nn1c(C)c(CCC(=O)Nc3ccc(C)c(Cl)c3)c(C)nc21	none (no result: Rab9 promoter act, ELG1 genotoxic, NPC1 prom act, ELG1 DNA repair)
CCOC(=O)c1c(C)[nH]c(C)c1S(=O)(=O)N1CCCC(C(=O)N2CCN(c3ccc(Cl)cc3)CC2)C1 (stereo not given)	none (no result: Rab9 promoter act, ELG1 genotoxic, SMN2 splice up, NPC1 prom act, ELG1 DNA repair)
Cc1noc(C)c1COc1ccccc1C(=O)N1CCN(c2cccc(Cl)c2)CC1	ELG1 DNA repair 9.2µM (no result: SMN2 splice up)
COc1ccc(N/N=C(\C#N)C(=N)N2CCOCC2)cc1	FLuc counter inconclusive, ELG1 genotoxic 18.3µM, ELG1 DNA repair inconclusive
Cc1c(C(=O)OC2CCC(C)CC2)[nH]c2c1C(=O)CCC2 (stereo not given)	Rab9 promoter act 0.45µM, FLuc counter 4.3µM, ELG1 genotoxic 2.6µM, SMN2 splice up 2.5µM, NPC1 prom act 0.5µM, ELG1 DNA repair inconclusive
CCOC(=O)Cc1csc(NC(=O)c2ccoc2C)n1	FLuc counter inconclusive, ELG1 genotoxic 14.6µM, ELG1 DNA repair inconclusive
Cn1c(=O)n(C/C=C/c2ccccc2)c(=O)c2c1nc1n2CCCN1Cc1ccccc1	ELG1 DNA repair 21µM (no result: SMN2 splice up)
O=C(Cc1ccccc1)NNC1=NS(=O)(=O)c2ccccc21	FLuc counter inconclusive (no result: SMN2 splice up)
Cc1noc(C)c1C(=O)N1CCC2(CCN(Cc3cc(C(F)(F)F)cc(C(F)(F)F)c3)CC2)CC1	none (no result: Rab9 promoter act, FLuc counter, ELG1 genotoxic, NPC1 prom act, ELG1 DNA repair)
